Inconclusive results are not listed. Activity calls are given as the source filed them. Unless noted, calls follow the shape of the full dose curve.
Tests used:
[1] = Nuclear factor erythroid 2-related factor 2/antioxidant responsive element (Nrf2/ARE) small molecule agonists: qHTS cell viability counter screen in human keratinocytes (AID 1919968; active = well fitted curve in the direction sought with a large enough effect in the repeat runs; an effect the other way counts as inactive or inconclusive; also: nearly all actives have a fitted effect of over 55% in size; also: potency is read from the fitted curve at half-maximal effect)
In short: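 Fluorescence read-out from CellTiter-Fluor after 1 h at 37 C. Wells held HaCaT-derived ARE-luciferase reporter cells (1,500/well) treated 23 h with DMSO-dissolved compounds. Run in the same wells as the luciferase agonist read.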

[2] = Nuclear factor erythroid 2-related factor 2/antioxidant responsive element (Nrf2/ARE) small molecule agonists: luciferase reporter gene qHTS assay in human keratinocytes (AID 1919969); also: nearly all actives have a fitted effect of over 35% in size; also: potency is read from the fitted curve at half-maximal effect
[3] = molecular target: Gonadotropin-releasing hormone receptor (Homo sapiens) (UniProt P30968); assay: Human gonadotropin-releasing hormone receptor (GnRHR) small molecule agonists, calcium flux assay in GnRHR-HEK293 cells (AID 1920063); also: nearly all actives have a fitted effect of over 35% in size
Sequence of Gonadotropin-releasing hormone receptor (Homo sapiens) (P30968 whole entry, looked up): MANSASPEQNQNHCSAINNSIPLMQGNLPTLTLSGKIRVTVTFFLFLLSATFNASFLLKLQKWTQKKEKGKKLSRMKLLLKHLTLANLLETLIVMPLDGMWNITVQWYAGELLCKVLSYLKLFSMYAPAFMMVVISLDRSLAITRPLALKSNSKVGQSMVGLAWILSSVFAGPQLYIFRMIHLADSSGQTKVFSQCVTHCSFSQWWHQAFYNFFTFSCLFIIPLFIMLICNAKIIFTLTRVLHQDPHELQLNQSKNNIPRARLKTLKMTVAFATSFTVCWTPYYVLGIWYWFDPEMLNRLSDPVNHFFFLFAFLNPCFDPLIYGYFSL
In short: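 Calcium-dye fluorescence, Ex/Em=480/540, recorded every 1 sec over 3 min after compound addition to GnRHR-HEK293 cells. Cells had been seeded 18 hours earlier and dye-loaded for 1 hour at 37 C. Fifteen concentrations, triplicates.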

[4] = molecular target: KiSS-1 receptor (Homo sapiens) (UniProt Q969F8); assay: Human kisspeptin (KISS1R) small molecule agonists, calcium flux assay in KISS1R-HEK293 cells (AID 1920064; active = well fitted curve in the direction sought with a large enough effect in the repeat runs; an effect the other way counts as inactive or inconclusive)
Sequence of KiSS-1 receptor (Homo sapiens) (Q969F8 whole entry, looked up): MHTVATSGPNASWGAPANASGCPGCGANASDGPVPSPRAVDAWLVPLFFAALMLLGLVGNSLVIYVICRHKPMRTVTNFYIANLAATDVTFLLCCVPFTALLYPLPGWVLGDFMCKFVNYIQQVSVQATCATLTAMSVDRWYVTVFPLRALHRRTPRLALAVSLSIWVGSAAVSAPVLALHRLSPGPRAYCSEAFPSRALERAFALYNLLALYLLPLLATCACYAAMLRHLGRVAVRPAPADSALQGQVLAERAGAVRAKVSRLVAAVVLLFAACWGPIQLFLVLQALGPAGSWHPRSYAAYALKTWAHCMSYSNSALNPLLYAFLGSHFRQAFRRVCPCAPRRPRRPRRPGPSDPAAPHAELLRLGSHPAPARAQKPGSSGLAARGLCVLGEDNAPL
In short: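 Calcium flux read-out: kinetic fluorescence at Ex/Em=480/540, 1 s intervals over 3 min, after pin-tool compound addition to dye-loaded KISS1R-HEK293 cells. Fifteen concentrations, triplicates.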

[5] = G protein-coupled receptor (GPCR) small molecule agonists, calcium flux assay: HEK293 wild type cell line counter screen (AID 1920065)
In short: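 Agonist mode; 18 h seeding at 37 C, 1 h dye load at 37 C; compounds pinned from DMSO, ATP as positive control; kinetic fluorescence 480/540 nm, 3 min, 1 s reads; 15 concentrations, triplicate.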

[6] = p53 small molecule agonists, cell-based qHTS assay with human liver microsomes (AID 1963577);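 also: p53 response element beta-lactamase reporter cells with liver microsomes plus NADPH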
In short: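 With metabolic activation: human liver microsomes (0.5 mg/mL final) plus NADPH (0.5 mg/mL final) added alongside compounds to p53RE-bla cells; 16 h 37 C exposure; beta-lactamase read by LiveBLAzer fluorescence.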

[7] = p53 small molecule agonists, cell-based qHTS assay with rat liver microsomes (AID 1963578)
In short: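 Metabolic activation by rat liver microsomes and NADPH, each 0.5 mg/mL final, added right after compounds to p53RE-bla reporter cells (4,000/well, plated 5 h earlier). 16 h at 37 C, then LiveBLAzer substrate for 2 h at room temperature in the dark; fluorescence read-out.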

[8] = p53 small molecule agonists, cell-based qHTS assay with human liver microsomes: qHTS cell viability counter screen (AID 1963579); also: nearly all actives have a fitted effect of over 45% in size
In short: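 Metabolic activation used human liver microsomes and NADPH, both 0.5 mg/mL final, over 16 hours at 37 C on p53RE-bla cells (4,000/well). Cytotoxicity measured by CellTiter-Glo luminescence, 30 min at room temperature.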

[9] = p53 small molecule agonists, cell-based qHTS assay with rat liver microsomes: qHTS cell viability counter screen (AID 1963580); also: nearly all actives have a fitted effect of over 45% in size
In short: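 Rat liver microsome (0.5 mg/mL final) and NADPH (0.5 mg/mL final) co-incubation with compounds for 16 h at 37 C on HCT-116 p53RE-bla cells; cytotoxicity taken from intracellular ATP luminescence.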

[10] = p53 small molecule agonists, cell-based qHTS assay: qHTS cell viability counter screen (AID 1963581); also: nearly all actives have a fitted effect of over 45% in size
In short: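 Cytotoxicity read-out: ATP-based luminescence (CellTiter-Glo, 30 min RT) measured in the same wells as the p53 reporter assay, HCT-116 p53RE-bla cells, 16 h compound exposure at 37 C.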

[11] = p53 small molecule agonists, cell-based qHTS assay (AID 1963582; active = well fitted activation curve with a large enough effect in the signal ratio in the repeat runs, not every such curve was filed as active; the % refers to the signal ratio)
In short: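 Fluorescence intensity read-out of a beta-lactamase reporter under a p53 response element. Cells were exposed to DMSO-dissolved compounds for 16 h at 37 C, then developed with FRET substrate for 2 h at RT.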

[12] = molecular target: 5-hydroxytryptamine receptor 2A (Homo sapiens) (UniProt P28223); assay: 5-hydroxytryptamine receptor 2A (HTR2A) small molecule antagonists, cell-based qHTS assay (AID 1963586); also: nearly all actives have a fitted effect of over 45% in size; also: potency is read from the fitted curve at half-maximal effect
Sequence of 5-hydroxytryptamine receptor 2A (Homo sapiens) (P28223 whole entry, looked up): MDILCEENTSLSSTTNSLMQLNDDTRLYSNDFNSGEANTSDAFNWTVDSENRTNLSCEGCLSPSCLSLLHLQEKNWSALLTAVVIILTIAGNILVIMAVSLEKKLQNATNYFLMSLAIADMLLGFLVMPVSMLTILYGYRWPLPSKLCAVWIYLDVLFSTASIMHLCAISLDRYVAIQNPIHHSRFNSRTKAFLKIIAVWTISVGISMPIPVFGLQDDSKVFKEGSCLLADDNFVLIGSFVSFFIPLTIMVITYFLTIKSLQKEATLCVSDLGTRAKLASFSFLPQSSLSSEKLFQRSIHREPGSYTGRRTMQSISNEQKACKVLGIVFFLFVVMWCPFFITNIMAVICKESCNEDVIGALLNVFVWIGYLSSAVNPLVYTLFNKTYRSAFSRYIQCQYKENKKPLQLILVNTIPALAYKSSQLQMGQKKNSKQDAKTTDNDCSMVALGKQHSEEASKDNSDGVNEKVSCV
In short: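 CHO cells stably expressing human HTR2A were plated for 18 h at 37 C, then loaded with calcium dye for 1 h. Compounds were preincubated 5 min at room temperature before DOI (4 nM solution) was added. Kinetic fluorescence was read for 3 min.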

[13] = molecular target: 5-hydroxytryptamine receptor 2A (Homo sapiens) (UniProt P28223); assay: 5-hydroxytryptamine receptor 2A (HTR2A) small molecule agonists, cell-based qHTS assay (AID 1963587); also: nearly all actives have a fitted effect of over 30% in size
In short: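 Kinetic calcium-flux fluorescence (2 min, 1 sec intervals) after compound addition in agonist mode. HTR2A-CHO cells were cultured 18 h, then dye-loaded 1 h at 37 C.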

[14] = molecular target: Muscarinic acetylcholine receptor M1 (Homo sapiens) (UniProt P11229); assay: Cholinergic receptor muscarinic 1 (CHRM1) small molecule antagonists, cell-based qHTS assay (AID 1963588); also: nearly all actives have a fitted effect of over 40% in size; also: potency is read from the fitted curve at half-maximal effect
Sequence of Muscarinic acetylcholine receptor M1 (Homo sapiens) (P11229 whole entry, looked up): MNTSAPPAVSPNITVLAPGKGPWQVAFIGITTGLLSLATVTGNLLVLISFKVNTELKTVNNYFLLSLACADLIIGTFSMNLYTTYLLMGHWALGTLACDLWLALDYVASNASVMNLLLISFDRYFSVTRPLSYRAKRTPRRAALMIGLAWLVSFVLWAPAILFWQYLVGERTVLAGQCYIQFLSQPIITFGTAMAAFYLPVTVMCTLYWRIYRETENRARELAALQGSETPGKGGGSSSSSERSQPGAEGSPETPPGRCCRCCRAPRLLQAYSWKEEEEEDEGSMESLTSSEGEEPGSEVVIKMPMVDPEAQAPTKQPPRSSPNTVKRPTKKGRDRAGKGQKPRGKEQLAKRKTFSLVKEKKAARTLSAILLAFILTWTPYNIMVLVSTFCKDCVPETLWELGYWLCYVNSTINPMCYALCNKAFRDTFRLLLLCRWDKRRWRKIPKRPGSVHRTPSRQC
In short: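 Compounds were tested at 15 concentrations in three independent runs. Dye-loaded CHRM1-CHO cells were exposed 5 min at room temperature before stimulation by acetylcholine added at 50nM. Intracellular calcium was read kinetically on FDSS for 3 min.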

[15] = molecular target: Muscarinic acetylcholine receptor M1 (Homo sapiens) (UniProt P11229); assay: Cholinergic receptor muscarinic 1 (CHRM1) small molecule agonists, cell-based qHTS assay (AID 1963589); also: nearly all actives have a fitted effect of over 35% in size
In short: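 Calcium flux read-out: kinetic fluorescence at 1 sec intervals after pin-tool compound addition to dye-loaded CHRM1-CHO cells (human M1). Agonist mode; 15 concentrations tested in triplicate independent runs.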

[16] = molecular target: Beta-2 adrenergic receptor (Homo sapiens) (UniProt P07550); assay: Adrenergic beta2 receptor (ADRB2) small molecule antagonists, cell-based qHTS assay (AID 1963592); also: nearly all actives have a fitted effect of over 50% in size; also: potency is read from the fitted curve at half-maximal effect; as to activity change, negative = inhibition: series mostly up to about 92 µM
Sequence of Beta-2 adrenergic receptor (Homo sapiens) (P07550 whole entry, looked up): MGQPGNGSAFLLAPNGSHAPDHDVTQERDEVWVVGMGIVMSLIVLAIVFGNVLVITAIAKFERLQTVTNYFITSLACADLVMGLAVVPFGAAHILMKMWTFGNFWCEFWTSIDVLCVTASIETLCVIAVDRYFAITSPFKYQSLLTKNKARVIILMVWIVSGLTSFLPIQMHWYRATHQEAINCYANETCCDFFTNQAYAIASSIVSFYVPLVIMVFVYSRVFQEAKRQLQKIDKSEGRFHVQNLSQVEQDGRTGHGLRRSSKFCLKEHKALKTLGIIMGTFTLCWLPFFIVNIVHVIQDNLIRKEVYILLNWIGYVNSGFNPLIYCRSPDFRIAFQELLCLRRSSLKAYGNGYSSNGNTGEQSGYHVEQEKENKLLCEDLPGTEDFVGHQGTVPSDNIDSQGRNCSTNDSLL
In short: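 Assay format: CHO-ADRB2 cells, 18-20hr seeding at 37C/5% CO2, then compound plus 1nM isoproterenol agonist mix for 0.5hr RT. Homogeneous time-resolved fluorescence cAMP detection after 1hr, expressed as 665/615 nm ratio.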

[17] = molecular target: D(2) dopamine receptor (Homo sapiens) (UniProt P14416); assay: Dopamine D2 receptor (DRD2) small molecule agonists, cell-based qHTS assay (AID 1963594); also: nearly all actives have a fitted effect of over 35% in size
Sequence of D(2) dopamine receptor (Homo sapiens) (P14416 whole entry, looked up): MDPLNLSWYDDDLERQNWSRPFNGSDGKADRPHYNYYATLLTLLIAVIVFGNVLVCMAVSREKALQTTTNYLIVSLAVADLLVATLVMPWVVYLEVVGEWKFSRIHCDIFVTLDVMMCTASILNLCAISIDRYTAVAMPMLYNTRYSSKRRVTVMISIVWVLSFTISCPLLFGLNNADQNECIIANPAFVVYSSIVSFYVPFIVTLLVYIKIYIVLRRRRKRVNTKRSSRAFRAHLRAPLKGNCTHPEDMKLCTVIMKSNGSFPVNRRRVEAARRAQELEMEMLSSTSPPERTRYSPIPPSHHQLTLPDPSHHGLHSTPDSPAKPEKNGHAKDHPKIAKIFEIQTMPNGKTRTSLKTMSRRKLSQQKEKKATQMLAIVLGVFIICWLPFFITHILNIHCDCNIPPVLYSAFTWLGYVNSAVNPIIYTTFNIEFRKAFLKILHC
In short: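 cAMP accumulation in DRD2-HEK293 cells measured by HTRF after 1 h detection; compounds added 10 min before NKH477 (200nM […]) forskolin-analogue stimulation, 30 min at room temperature, with Ro20-1724 present at 0.1 mM final.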

[18] = molecular target: D(2) dopamine receptor (Homo sapiens) (UniProt P14416); assay: Dopamine D2 receptor (DRD2) small molecule antagonists, cell-based qHTS assay (AID 1963595; active = well fitted inhibition curve with a large enough effect in the signal ratio in the repeat runs, with a control signal flat; the % refers to the signal ratio)
In short: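 HEK293 cells stably expressing DRD2 were preincubated with 0.1 mM Ro20-1724, then with compound for 10 min at room temperature. Cells were stimulated with 200 nM NKH477 plus 12 nM quinpirole for 30 min, and cAMP was read by HTRF.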

[19] = cAMP Responsive Elements (CRE) small molecule antagonists, cell-based qHTS assay (AID 1963591; active = well fitted inhibition curve with a large enough effect in the signal ratio in the repeat runs, not every such curve was filed as active; the % refers to the signal ratio)
In short: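 HEK293T CRE-bla; 18 h preincubation; compound pin-transfer; NKH477 0.25 uM final, 3 h, 37 C; LiveBLAzer FRET substrate 2 h RT.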
% is scaled to controls: 0 for no effect and ±100 for the full control effect.

CCOC(=O)Cn1c(=O)sc2cccc(Cl)c21
inactive: Potency [1] | Potency [2] | Potency [3] | outcome [4] | outcome [5] | Potency [6] | Potency [7] | Potency [8] | Potency [9] | Potency [10] | Potency [11] | Potency [12] | Potency [13] | Potency [14] | Potency [15] | Potency [16] | Potency [17] | Potency [18]

CCNc1nc(NC(C)(C)C)nc(OC)n1
inactive: Potency [1] | Potency [2] | Potency [3] | outcome [4] | outcome [5] | Potency [6] | Potency [7] | Potency [8] | Potency [9] | Potency [10] | Potency [11] | Potency [12] | Potency [13] | Potency [14] | Potency [15] | Potency [16] | Potency [17] | Potency [18]

CNCc1ccccc1
inactive: Potency [1] | Potency [2] | Potency [3] | outcome [4] | outcome [5] | Potency [6] | Potency [7] | Potency [8] | Potency [9] | Potency [10] | Potency [11] | Potency [12] | Potency [13] | Potency [14] | Potency [15] | Potency [19] | Potency [16] | Potency [17] | Potency [18]

C=CCOc1c(Br)cc(Br)cc1Br
inactive: Potency [1] | Potency [2] | Potency [3] | outcome [4] | outcome [5] | Potency [6] | Potency [7] | Potency [8] | Potency [9] | Potency [10] | Potency [11] | Potency [12] | Potency [13] | Potency [14] | Potency [15] | Potency [19] | Potency [16] | Potency [17] | Potency [18]

Cc1cccc(Oc2ccccc2)c1
active: Potency [12] 1 nM
inactive: Potency [1] | Potency [2] | Potency [3] | outcome [4] | outcome [5] | Potency [6] | Potency [7] | Potency [8] | Potency [9] | Potency [10] | Potency [11] | Potency [13] | Potency [14] | Potency [15] | Potency [19] | Potency [16] | Potency [17] | Potency [18]

CN1CCN(c2cc3c(cc2F)c(=O)c(C(=O)O)cn3-c2ccc(F)cc2)CC1
inactive: Potency [2] | Potency [3] | outcome [4] | outcome [5] | Potency [6] | Potency [7] | Potency [8] | Potency [9] | Potency [10] | Potency [11] | Potency [12] | Potency [13] | Potency [14] | Potency [15] | Potency [16] | Potency [17] | Potency [18]
active: Potency [1] 1880 nM

CC(C(=O)O)c1ccc2c(c1)CC(=O)c1ccccc1S2 (configuration not stated)
inactive: Potency [1] | Potency [2] | Potency [3] | outcome [4] | outcome [5] | Potency [6] | Potency [7] | Potency [8] | Potency [9] | Potency [10] | Potency [11] | Potency [12] | Potency [13] | Potency [14] | Potency [15] | Potency [19] | Potency [18]

CN1Cc2cc(C(=O)N3CCC(C4CCNCC4)CC3)ccc2NC(CC(=O)O)C1=O (configuration not stated)
active: Potency [14] 1300 nM
inactive: Potency [1] | Potency [2] | Potency [3] | outcome [4] | outcome [5] | Potency [6] | Potency [7] | Potency [8] | Potency [9] | Potency [10] | Potency [11] | Potency [12] | Potency [13] | Potency [15] | Potency [19] | Potency [16] | Potency [17] | Potency [18]

O=C1c2cccc(O)c2C(=O)c2c(O)cc(CO)cc21
inactive: Potency [1] | Potency [3] | outcome [4] | outcome [5] | Potency [6] | Potency [7] | Potency [8] | Potency [9] | Potency [10] | Potency [11] | Potency [12] | Potency [13] | Potency [14] | Potency [15] | Potency [19] | Potency [16] | Potency [17] | Potency [18]
active: Potency [2] 13700 nM

CCCCCCCCC(=O)Cl
inactive: Potency [1] | Potency [2] | Potency [3] | outcome [4] | outcome [5] | Potency [6] | Potency [7] | Potency [8] | Potency [9] | Potency [10] | Potency [11] | Potency [12] | Potency [13] | Potency [14] | Potency [15] | Potency [19] | Potency [16] | Potency [17] | Potency [18]

O=C(NC1CCN(CCc2c[nH]c3ccccc23)CC1)c1ccccc1
inactive: Potency [1] | Potency [2] | Potency [3] | outcome [4] | outcome [5] | Potency [6] | Potency [7] | Potency [8] | Potency [9] | Potency [10] | Potency [11] | Potency [13] | Potency [14] | Potency [15] | Potency [17]
active: Potency [12] 460 nM | Potency [16] 13300 nM

CCOC(=O)COc1ccc(C)cc1
inactive: Potency [1] | Potency [2] | Potency [3] | outcome [4] | outcome [5] | Potency [6] | Potency [7] | Potency [8] | Potency [9] | Potency [10] | Potency [11] | Potency [12] | Potency [13] | Potency [14] | Potency [15] | Potency [16] | Potency [17] | Potency [18]

Oc1cn2c(n1)Nc1ccc(Cl)c(Cl)c1C2
inactive: activity change, negative = cytotoxicity [1] -5.95% [at 19 µM] | activity, positive = activation [2] -4.99% [at 19 µM] | activity change [3] -1.21% [at 11.8 µM, active compounds read high] | activation [4] 1.57% [at 15.8 µM] | activation [5] 0.199% [at 11.8 µM] | activation [6] -4.43% [at 13.5 µM] | activation [7] -0.253% [at 13.6 µM] | activity change, negative = cytotoxicity [8] -1.56% [at 13.5 µM] | activity change, negative = cytotoxicity [9] -5.66% [at 13.5 µM] | activity change, negative = cytotoxicity [10] -7.7% [at 13.5 µM] | activation [11] 2.32% [at 13.5 µM] | activity, negative = inhibition [12] 4.4% [at 12.7 µM] | activation [13] 4.55% [at 15.9 µM] | activity, negative = inhibition [14] -10.4% [at 12.6 µM] | activation [15] -0.629% [at 15.8 µM] | activity change, negative = inhibition [16] 8.99% [at 19 µM] | activation [17] 1.31% [at 19 µM] | activity change, negative = inhibition [18] -3.31% [at 18.9 µM]

CC(C)[N+](C)(C)CC(O)COc1cccc2ccccc12 (configuration not stated)
inactive: Potency [1] | Potency [2] | Potency [3] | outcome [4] | outcome [5] | Potency [6] | Potency [7] | Potency [8] | Potency [9] | Potency [10] | Potency [11] | Potency [12] | Potency [13] | Potency [14] | Potency [15] | Potency [19] | Potency [17] | Potency [18]
active: Potency [16] 15000 nM
